Reference: paper PMC11006913
Where a chain is given by its changes, count along the chain named.

Tests used:
Experiment in all cases: PBM; 200 nM protein, PBS
Settings in all cases: dsDNA, one strand shown
HOXB4 [1] = biological target: HOXB4 (Homo sapiens, UniProt P17483 148-234)
VENTX [2] = biological target: T1, VENTX (Homo sapiens, UniProt O95231 78-163, R121Q)
T1 sequence: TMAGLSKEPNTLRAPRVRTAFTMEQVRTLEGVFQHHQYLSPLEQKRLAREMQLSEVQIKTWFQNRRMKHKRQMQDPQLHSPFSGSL

HOXA4 [3] = biological target: HOXA4 (Homo sapiens, UniProt Q00056 201-287, W262R)
Sequence of HOXA4 (Homo sapiens, UniProt Q00056 201-287, W262R) (Q00056 201-287 W262R): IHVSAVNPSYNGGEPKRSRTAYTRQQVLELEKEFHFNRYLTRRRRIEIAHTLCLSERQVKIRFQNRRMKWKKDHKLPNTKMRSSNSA

PRRX1 [4] = biological target: PRRX1 (Homo sapiens, UniProt P54821 80-166, F113S)
Sequence of PRRX1 (Homo sapiens, UniProt P54821 80-166, F113S) (P54821 80-166 F113S): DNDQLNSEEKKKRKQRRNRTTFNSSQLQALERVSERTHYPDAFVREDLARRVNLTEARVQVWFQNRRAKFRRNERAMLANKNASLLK

VENTX [5] = biological target: T2, VENTX (Homo sapiens, UniProt O95231 78-163, Y115F)
T2 sequence: T1 sequence with Y38F, Q44R

HOXB6 = HOXB6 (Homo sapiens, UniProt P17509 132-218, K202E)
Sequence of HOXB6 (P17509 132-218 K202E): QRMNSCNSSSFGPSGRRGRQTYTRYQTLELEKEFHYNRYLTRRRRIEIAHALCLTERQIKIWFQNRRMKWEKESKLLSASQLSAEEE

HOXA2 = HOXA2 (Homo sapiens, UniProt O43364 129-215, R185T)
Sequence of HOXA2 (O43364 129-215 R185T): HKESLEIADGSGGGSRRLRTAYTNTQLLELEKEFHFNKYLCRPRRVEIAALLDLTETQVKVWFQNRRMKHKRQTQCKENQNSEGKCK

HOXA4 [6] = biological target: HOXA4 (Homo sapiens, UniProt Q00056 201-287, R217L)
Sequence of HOXA4 (Homo sapiens, UniProt Q00056 201-287, R217L) (Q00056 201-287 R217L): as the sequence (Q00056 201-287 W262R) above, with R17L, R62W counted along it

HOXB4 [7] = biological target: HOXB4 (Homo sapiens, UniProt P17483 148-234, V174I)
Sequence of HOXB4 (Homo sapiens, UniProt P17483 148-234, V174I) (P17483 148-234 V174I): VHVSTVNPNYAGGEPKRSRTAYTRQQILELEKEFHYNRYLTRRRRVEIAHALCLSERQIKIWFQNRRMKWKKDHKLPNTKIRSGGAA

MSX2 [8] = biological target: MSX2 (Homo sapiens, UniProt P35548 130-214, R199I)
Sequence of MSX2 (Homo sapiens, UniProt P35548 130-214, R199I) (P35548 130-214 R199I): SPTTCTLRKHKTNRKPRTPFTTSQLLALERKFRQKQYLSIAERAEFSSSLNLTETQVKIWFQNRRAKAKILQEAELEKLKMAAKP

PAX4 [9] = biological target: T3, PAX4 (Homo sapiens, UniProt O43316 9-242, R200Q)
T3 sequence: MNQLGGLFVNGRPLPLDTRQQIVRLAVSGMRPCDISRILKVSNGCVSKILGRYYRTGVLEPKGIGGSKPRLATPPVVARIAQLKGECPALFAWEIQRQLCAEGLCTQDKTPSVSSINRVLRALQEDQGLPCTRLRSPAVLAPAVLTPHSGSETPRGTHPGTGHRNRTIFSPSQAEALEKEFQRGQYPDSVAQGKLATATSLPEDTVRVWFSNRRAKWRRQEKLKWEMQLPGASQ

PAX4 [10] = biological target: T4, PAX4 (Homo sapiens, UniProt O43316 9-242, F177V)
T4 sequence: T3 sequence with F169V, Q192R

HOXA4 [11] = biological target: HOXA4 (Homo sapiens, UniProt Q00056 201-287)
Sequence of HOXA4 (Homo sapiens, UniProt Q00056 201-287) (Q00056 201-287): as the sequence (Q00056 201-287 W262R) above, with R62W counted along it

MSX2 [12] = biological target: MSX2 (Homo sapiens, UniProt P35548 130-214)
Sequence of MSX2 (Homo sapiens, UniProt P35548 130-214) (P35548 130-214): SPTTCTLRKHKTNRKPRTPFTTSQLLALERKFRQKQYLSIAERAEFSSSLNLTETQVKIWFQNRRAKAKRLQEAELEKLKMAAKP

PAX4 [13] = biological target: T5, PAX4 (Homo sapiens, UniProt O43316 9-242, F177Y)
T5 sequence: T3 sequence with F169Y, Q192R

MSX2 [14] = biological target: MSX2 (Homo sapiens, UniProt P35548 130-214, F161Y)
Sequence of MSX2 (Homo sapiens, UniProt P35548 130-214, F161Y) (P35548 130-214 F161Y): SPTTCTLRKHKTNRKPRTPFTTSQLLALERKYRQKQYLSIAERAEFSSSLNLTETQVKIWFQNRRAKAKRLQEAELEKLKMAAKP

VAX1 [15] = biological target: VAX1 (Homo sapiens, UniProt Q5SQQ9 86-172, T142I)
Sequence of VAX1 (Homo sapiens, UniProt Q5SQQ9 86-172, T142I) (Q5SQQ9 86-172 T142I): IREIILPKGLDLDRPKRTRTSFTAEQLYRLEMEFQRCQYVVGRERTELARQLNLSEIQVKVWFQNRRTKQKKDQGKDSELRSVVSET

HOXA4 [16] = biological target: HOXA4 (Homo sapiens, UniProt Q00056 201-287, W262F)
Sequence of HOXA4 (Homo sapiens, UniProt Q00056 201-287, W262F) (Q00056 201-287 W262F): as the sequence (Q00056 201-287 W262R) above, with R62F counted along it

PRRX1 [17] = biological target: PRRX1 (Homo sapiens, UniProt P54821 80-166)
Sequence of PRRX1 (Homo sapiens, UniProt P54821 80-166) (P54821 80-166): as the sequence (P54821 80-166 F113S) above, with S34F counted along it

VAX1 [18] = biological target: VAX1 (Homo sapiens, UniProt Q5SQQ9 86-172, K157R)
Sequence of VAX1 (Homo sapiens, UniProt Q5SQQ9 86-172, K157R) (Q5SQQ9 86-172 K157R): as the sequence (Q5SQQ9 86-172 T142I) above, with I57T, K72R counted along it

Sequence of HOXB4 (Homo sapiens, UniProt P17483 148-234) (P17483 148-234): as the sequence (P17483 148-234 V174I) above, with I27V counted along it

| Sequence | binding signal (HOXB4 [1]) | binding signal (VENTX [2]) | binding signal (HOXA4 [3]) | binding signal (PRRX1 [4]) | binding signal (VENTX [5]) | binding signal (HOXB6) | binding signal (HOXA2) | binding signal (HOXA4 [6]) | binding signal (HOXB4 [7]) | binding signal (MSX2 [8]) | binding signal (PAX4 [9]) | binding signal (PAX4 [10]) | binding signal (HOXA4 [11]) | binding signal (MSX2 [12]) | binding signal (PAX4 [13]) | binding signal (MSX2 [14]) | binding signal (VAX1 [15]) | binding signal (HOXA4 [16]) | binding signal (PRRX1 [17]) | binding signal (VAX1 [18]) |
| --- | --- | --- | --- | --- | --- | --- | --- | --- | --- | --- | --- | --- | --- | --- | --- | --- | --- | --- | --- | --- |
| ATAATTAG | 13.6 upbm affinity estimate (log intensity, higher = more binding, comparable within an allelic series) | 12.4 upbm affinity estimate (log intensity, higher = more binding, comparable within an allelic series) | 10.9 upbm affinity estimate (log intensity, higher = more binding, comparable within an allelic series) | 11.9 upbm affinity estimate (log intensity, higher = more binding, comparable within an allelic series) | 12.3 upbm affinity estimate (log intensity, higher = more binding, comparable within an allelic series) | 10.1 upbm affinity estimate (log intensity, higher = more binding, comparable within an allelic series) | 13.9 upbm affinity estimate (log intensity, higher = more binding, comparable within an allelic series) | 12.7 upbm affinity estimate (log intensity, higher = more binding, comparable within an allelic series) | 14.3 upbm affinity estimate (log intensity, higher = more binding, comparable within an allelic series) | 13.2 upbm affinity estimate (log intensity, higher = more binding, comparable within an allelic series) | 12.6 upbm affinity estimate (log intensity, higher = more binding, comparable within an allelic series) | 10.8 upbm affinity estimate (log intensity, higher = more binding, comparable within an allelic series) | 14.2 upbm affinity estimate (log intensity, higher = more binding, comparable within an allelic series) | 14.1 upbm affinity estimate (log intensity, higher = more binding, comparable within an allelic series) | 11.3 upbm affinity estimate (log intensity, higher = more binding, comparable within an allelic series) | 13.7 upbm affinity estimate (log intensity, higher = more binding, comparable within an allelic series) | 13.9 upbm affinity estimate (log intensity, higher = more binding, comparable within an allelic series) | 12.3 upbm affinity estimate (log intensity, higher = more binding, comparable within an allelic series) | 13.7 upbm affinity estimate (log intensity, higher = more binding, comparable within an allelic series) | 13.9 upbm affinity estimate (log intensity, higher = more binding, comparable within an allelic series) |
| CAATTACC | 13 upbm affinity estimate (log intensity, higher = more binding, comparable within an allelic series) | 11.7 upbm affinity estimate (log intensity, higher = more binding, comparable within an allelic series) |  | 10.9 upbm affinity estimate (log intensity, higher = more binding, comparable within an allelic series) | 11.5 upbm affinity estimate (log intensity, higher = more binding, comparable within an allelic series) | 9.82 upbm affinity estimate (log intensity, higher = more binding, comparable within an allelic series) | 12.6 upbm affinity estimate (log intensity, higher = more binding, comparable within an allelic series) | 11.9 upbm affinity estimate (log intensity, higher = more binding, comparable within an allelic series) | 13.7 upbm affinity estimate (log intensity, higher = more binding, comparable within an allelic series) | 12.7 upbm affinity estimate (log intensity, higher = more binding, comparable within an allelic series) |  |  |  | 13.8 upbm affinity estimate (log intensity, higher = more binding, comparable within an allelic series) |  | 13.5 upbm affinity estimate (log intensity, higher = more binding, comparable within an allelic series) | 12.5 upbm affinity estimate (log intensity, higher = more binding, comparable within an allelic series) |  | 13.3 upbm affinity estimate (log intensity, higher = more binding, comparable within an allelic series) | 12.5 upbm affinity estimate (log intensity, higher = more binding, comparable within an allelic series) |
| GTAATTGA | 13.1 upbm affinity estimate (log intensity, higher = more binding, comparable within an allelic series) |  | 10.4 upbm affinity estimate (log intensity, higher = more binding, comparable within an allelic series) | 11 upbm affinity estimate (log intensity, higher = more binding, comparable within an allelic series) |  |  | 12.5 upbm affinity estimate (log intensity, higher = more binding, comparable within an allelic series) | 12 upbm affinity estimate (log intensity, higher = more binding, comparable within an allelic series) | 13.8 upbm affinity estimate (log intensity, higher = more binding, comparable within an allelic series) | 12.5 upbm affinity estimate (log intensity, higher = more binding, comparable within an allelic series) |  |  | 13.5 upbm affinity estimate (log intensity, higher = more binding, comparable within an allelic series) | 13.7 upbm affinity estimate (log intensity, higher = more binding, comparable within an allelic series) |  | 13.4 upbm affinity estimate (log intensity, higher = more binding, comparable within an allelic series) | 12.4 upbm affinity estimate (log intensity, higher = more binding, comparable within an allelic series) | 11.2 upbm affinity estimate (log intensity, higher = more binding, comparable within an allelic series) | 13.3 upbm affinity estimate (log intensity, higher = more binding, comparable within an allelic series) | 12.6 upbm affinity estimate (log intensity, higher = more binding, comparable within an allelic series) |
| CAATTATG | 13 upbm affinity estimate (log intensity, higher = more binding, comparable within an allelic series) |  |  | 11.3 upbm affinity estimate (log intensity, higher = more binding, comparable within an allelic series) |  | 9.97 upbm affinity estimate (log intensity, higher = more binding, comparable within an allelic series) | 12.5 upbm affinity estimate (log intensity, higher = more binding, comparable within an allelic series) |  | 13.6 upbm affinity estimate (log intensity, higher = more binding, comparable within an allelic series) | 12.8 upbm affinity estimate (log intensity, higher = more binding, comparable within an allelic series) |  |  |  | 13.9 upbm affinity estimate (log intensity, higher = more binding, comparable within an allelic series) |  | 13.5 upbm affinity estimate (log intensity, higher = more binding, comparable within an allelic series) |  |  | 13.5 upbm affinity estimate (log intensity, higher = more binding, comparable within an allelic series) |  |
| CAATTAGC | 13.3 upbm affinity estimate (log intensity, higher = more binding, comparable within an allelic series) | 12.6 upbm affinity estimate (log intensity, higher = more binding, comparable within an allelic series) | 10.5 upbm affinity estimate (log intensity, higher = more binding, comparable within an allelic series) | 11.1 upbm affinity estimate (log intensity, higher = more binding, comparable within an allelic series) | 12.3 upbm affinity estimate (log intensity, higher = more binding, comparable within an allelic series) |  | 13.4 upbm affinity estimate (log intensity, higher = more binding, comparable within an allelic series) | 11.9 upbm affinity estimate (log intensity, higher = more binding, comparable within an allelic series) | 14 upbm affinity estimate (log intensity, higher = more binding, comparable within an allelic series) | 13.1 upbm affinity estimate (log intensity, higher = more binding, comparable within an allelic series) | 12 upbm affinity estimate (log intensity, higher = more binding, comparable within an allelic series) | 10.3 upbm affinity estimate (log intensity, higher = more binding, comparable within an allelic series) | 13.9 upbm affinity estimate (log intensity, higher = more binding, comparable within an allelic series) | 14.1 upbm affinity estimate (log intensity, higher = more binding, comparable within an allelic series) | 10.8 upbm affinity estimate (log intensity, higher = more binding, comparable within an allelic series) | 13.8 upbm affinity estimate (log intensity, higher = more binding, comparable within an allelic series) | 13.3 upbm affinity estimate (log intensity, higher = more binding, comparable within an allelic series) | 11.5 upbm affinity estimate (log intensity, higher = more binding, comparable within an allelic series) | 13.4 upbm affinity estimate (log intensity, higher = more binding, comparable within an allelic series) | 13.3 upbm affinity estimate (log intensity, higher = more binding, comparable within an allelic series) |
| GCAAGGGC | 7.23 upbm affinity estimate (log intensity, higher = more binding, comparable within an allelic series) |  | 9.8 upbm affinity estimate (log intensity, higher = more binding, comparable within an allelic series) |  |  |  |  | 9.73 upbm affinity estimate (log intensity, higher = more binding, comparable within an allelic series) | 7.22 upbm affinity estimate (log intensity, higher = more binding, comparable within an allelic series) |  |  |  | 9.73 upbm affinity estimate (log intensity, higher = more binding, comparable within an allelic series) |  |  |  |  | 9.87 upbm affinity estimate (log intensity, higher = more binding, comparable within an allelic series) |  |  |
